# DT40 TDP1 no CPT: qHTS for Inhibitors of human tyrosyl-DNA phosphodiesterase 1 (TDP1): qHTS in cells in absence of CPT; DT40 Tdp1-/- hTDP1 cells, no CPT, ATP luminescence, 48 h; Potency, µM (titrated, usually from 46.2 µM), without a hit: top-dose activity change, negative = growth inhibition, hits mostly inhibitors; hit rate 15% among 420,000; AID 686978, 2013; also: nearly all actives have a fitted effect of over 55% in size
#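 Chicken DT40 Tdp1-/- cells stably complemented with human TDP1 were seeded at 400 cells/well with DMSO in place of 20 nM camptothecin. After compound pinning, cells grew at least 48 hr at 37 °C; viability read by CellTiter-Glo luminescence.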
# TDP1 inh: qHTS Assay for Inhibitors of Tyrosyl-DNA Phosphodiesterase (TDP1); recombinant TDP1, AlphaScreen DNA substrate cleavage; hit rate 0.28% among 350,000; AID 485290, 2010; Tyrosyl-DNA phosphodiesterase 1 (Homo sapiens), Q9NUW8; Potency, µM (titrated, usually from 130 µM), for inactives: at the top dose activity change, negative = inhibition, hits mostly inhibitors; also: nearly all actives have a fitted effect of over 40% in size
#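 AlphaScreen read-out: signal falls as enzyme removes the 3' tyrosine-FITC from a 5'-biotinylated DNA oligo (15 nM, 5 min, RT). Enzyme was E. coli-made recombinant Tdp1 at 1 nM, exposed to compound for 15 min beforehand; beads 10 ug/ml, 10 min.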
# RORgamma inh: qHTS for inhibitors of ROR gamma transcriptional activity. Nuclear receptor ROR-gamma (Mus musculus), P51450. Drosophila S2 Gal4-RORgamma UAS-luciferase reporter, 20 h. Potency, µM (series often up to 53.6 µM), inactives show at the highest dose activity change, negative = inhibition, actives largely listed as inhibitors. hit rate 5.4% among 310,000. AID 2551, 2010; also: nearly all actives have a fitted effect of over 60% in size
# Target sequence (P51450 whole entry, looked up, the tested form may be a part): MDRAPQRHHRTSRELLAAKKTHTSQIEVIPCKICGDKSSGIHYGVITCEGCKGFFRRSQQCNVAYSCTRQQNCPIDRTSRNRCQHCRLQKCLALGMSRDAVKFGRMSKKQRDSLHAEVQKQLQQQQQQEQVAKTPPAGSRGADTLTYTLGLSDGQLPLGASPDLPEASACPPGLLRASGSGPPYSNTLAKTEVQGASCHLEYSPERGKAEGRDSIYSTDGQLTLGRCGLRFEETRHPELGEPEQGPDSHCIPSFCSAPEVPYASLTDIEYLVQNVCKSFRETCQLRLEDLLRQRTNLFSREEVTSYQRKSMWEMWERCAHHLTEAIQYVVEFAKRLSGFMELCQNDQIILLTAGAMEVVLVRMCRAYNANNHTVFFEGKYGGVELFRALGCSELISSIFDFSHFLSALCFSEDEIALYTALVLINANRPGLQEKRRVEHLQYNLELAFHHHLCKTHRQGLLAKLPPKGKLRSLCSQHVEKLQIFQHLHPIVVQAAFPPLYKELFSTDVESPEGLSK
#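 Stable Schneider cell line, Gal4 DNA-binding domain fused to ROR gamma, UAS-luciferase. Cmpd 1 hr RT → CuSO4 700 uM final → 20 hr RT → luciferase reagent 10 min → luminescence.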
# VP16 counter: VP16 counterscreen qHTS for inhibitors of ROR gamma transcriptional activity; Drosophila S2 Gal4-VP16 UAS-luciferase, luminescence, 20 h; Potency, µM (top dose mostly 53.6 µM), for the others: top-dose activity, negative = inhibition, usual class: inhibitors; hit rate 3.5% among 310,000;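 also: Gal4-VP16 expression switched on by copper sulfate through the metallothionein promoter; nearly all actives have a fitted effect of over 50% in size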
# DT40 TDP1 CPT: qHTS for Inhibitors of human tyrosyl-DNA phosphodiesterase 1 (TDP1): qHTS in cells in presence of CPT | chicken DT40 Tdp1-/-;hTDP1 cells + 20 nM CPT, ATP luminescence, 48 h | AID 686979, 2013 | hit rate 12% among 420,000 | Potency, µM (highest dose often 46.2 µM), inactives show at the top dose activity change, negative = growth inhibition, actives largely listed as inhibitors; also: nearly all actives have a fitted effect of over 55% in size
#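 Cell growth measured by CellTiter-Glo luminescence after a minimum 48 h, 37 C compound exposure with 20 nM CPT in Tdp1-knockout DT40 cells stably expressing hTDP1, seeded 400/well; qHTS titration format.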
# * = called active by the depositor; ? = inconclusive; · = no result given; [ ] = remark or other dose. Hits are enriched below; roughly 19% of the tested compounds scored in any of these assays. Calls follow the shape of the dose curve; as a rule, active = well fitted curve in the direction sought with a large enough effect; inconclusive = small, poorly fitted or top-dose-only effect, or another doubt; inactive = no such curve, though single readings can be large; an effect the other way counts as inactive or inconclusive. % is scaled to controls: 0 for no effect and ±100 for the full control effect; potency is read from the fitted curve at half-maximal effect.
SMILES,DT40 TDP1 no CPT,TDP1 inh,RORgamma inh,VP16 counter,DT40 TDP1 CPT
CC(=O)c1ccc(NS(=O)(=O)c2ccc(CC(C)C)cc2)cc1,?,0%,?,10µM*,?
Cc1nc2ccccc2c(=O)n1/N=C/c1c(O)ccc2ccccc12,18µM*,5%,13µM*,?,?
COc1ccc(-n2c(N)c(C(=O)Nc3c(C)n(C)n(-c4ccccc4)c3=O)c3nc4ccccc4nc32)cc1,?,0%,3%,-27%,-23%
COc1ccc(Cl)cc1NC(=O)C1CCN(c2ncnc3c2nc2n3CCCCC2)CC1,9.2µM*,4%,·,·,16µM*
CC(O)C1CCC2C3CC[C@H]4CC(O)CCC4(C)C3CC3(OCCO3)C12C (stereo partly specified),21µM*,4%,-12%,-5%,-29%
Cc1ccc(S(=O)(=O)Nc2ccc3c(c2)CCC3)cc1,16µM*,6%,2%,-4%,15µM*
COC(=O)C1SCC2C(=O)N(Cc3ccc(Cl)c(Cl)c3)CC(=O)N21 (stereo unspecified),?,5%,2%,-2%,23µM*
CCOC(=O)/C(O)=C(\C#N)c1nc2ccccc2[nH]1,-20%,8%,?,-6%,-10%
Cc1cc(-c2nnc(-c3cc4ccccc4oc3=O)o2)c(C)n1-c1ccccc1,?,2%,35%,?,?
CCC1(C)Cc2c(sc3nc(SC)[nH]c(=S)c23)CO1 (stereo unspecified),?,·,?,6.3µM*,-4%
S=C(NCCCc1ccccc1)Nc1ccc(Cl)cc1,?,1%,4.5µM*,5µM*,?
CCc1nnc(NC(=O)CSc2nnc(-c3ccccc3O)n2-c2ccc(C)cc2C)s1,23µM*,5%,1.6µM*,?,?
Cc1ccccc1Nc1c(-c2ccc(N3CCOCC3)cc2)nc2ccccn12,?,12%,·,·,?
CCOC(=O)C1CCN(C(=O)c2c(C)nn(-c3ccc(F)cc3)c2-n2cccc2)CC1,·,3%,·,·,·
COC(=O)CC1C(C)(C)C(=O)C2CC3=C4CC(=O)OC(c5ccoc5)[C@]4(C)CCC3[C@@]1(C)C2=O (stereo partly specified),-7%,14%,7%,0%,-13%
Cc1cc(C(=O)COC(=O)c2ccccc2O)c(C)n1CC1CCCO1 (stereo unspecified),-25%,9%,·,·,?
Cc1ccc(NC(=O)CN2C(=O)NC3(CCc4ccccc43)C2=O)cc1Cl (stereo unspecified),26µM*,2%,19%,-4%,-25%
COc1ccc(N2CCN(C(=O)c3ccc(Cl)c(S(=O)(=O)N4CCOCC4)c3)CC2)cc1,?,·,·,·,-26%
COc1cc(C)cc(C(=O)O)c1C1=C(O)c2cccc(O)c2C(=O)C1=O,5%,·,-13%,-4%,3%
Cc1ccc(C)n1-c1ccc(C(=O)NN=C2CCCC2)cc1,-9%,3%,-9%,29%,-4%
CCN(CC)S(=O)(=O)c1cccc(-c2nnc(SCCOc3ccccc3)o2)c1,21µM*,1%,28%,1%,16µM*
CSc1ccccc1NC(=O)COC(=O)c1ccc(O)cc1,?,0%,1%,5%[10 µM],-21%
CN(C)CCNc1c2c(c(C#N)c3nc4ccccc4n13)CCCC2,-27%,1%,-28%,-7%,-2%
Cc1ccc(Nc2nc(-c3cccnc3)nc3ccccc23)cc1,8.2µM*,·,19%,-4%,18µM*
Cc1ccc(NC(=O)c2c3c(nc4ccccc24)C(=O)N(C2CCCCC2)C3)cc1F,12µM*,6%,·,·,8.2µM*
SMILES,DT40 TDP1 no CPT,TDP1 inh,RORgamma inh,VP16 counter,DT40 TDP1 CPT
CCc1nnc(NC2=NCCC2)s1,0%,·,-24%,18µM*,16%
CC(C)(C)c1ccc(S(=O)(=O)NCC(=O)Nc2sc3c(c2C(N)=O)CCCC3)cc1,?,0%,-23%,10%,1%
CCCNC(=S)NNC(=O)c1cc(-c2cccnc2)nc2ccccc12,3%,2%,?,-11%,15%
Cc1ccc(C(=O)Nc2ccc(C(=O)OCc3cc(=O)n4nc(C5CC5)sc4n3)cc2)cc1,-27%,6%,·,·,-13%
CCCCNc1ccc(C(=O)OCCOCCOCCOCCOCCOCCOCCOCCOCCOC)cc1,-18%,4%[56.1 µM],0%[2.98 µM],0%[17 µM],?
CCOC(=O)c1scc(-c2ccc(C)cc2)c1S(=O)(=O)Nc1cc(OC)ccc1OC,3.7µM*,1%,·,·,9.2µM*
CCOc1ccccc1NC(=O)COC(=O)C1CCC1,13%,·,·,·,3%
CCCn1nc(NC(=O)COC)c2cc3cccc(C)c3nc21,16µM*,·,-12%,3%,?
CCOC(=O)c1c(N)n(-c2cccc(OC)c2)c2nc3ccccc3nc12,·,-9%,·,·,·
O=C1Nc2ccccc2C1(O)Cc1ccncc1 (stereo unspecified),-8%,0%,18%,4%,0%
Cc1ccccc1Cn1c(Cc2ccccc2)nc2ccccc21,18µM*,-3%,5.6µM*,?,?
NC(=O)c1cc2cc(Br)ccc2o/c1=N/NC(=O)c1cccc(F)c1,16%,·,-7%,-8%,-23%
CCn1c(Cc2ccccc2)n[nH]c1=S,8%,·,?,-25%,-3%
O=C(CSc1nnnn1-c1ccccc1)NC(=O)Cc1ccccc1,6%,1%,·,·,1%
CC(=O)N1CCc2c(sc3c2c(=O)n(Cc2ccccc2)c(=O)n3Cc2cc(C)ccc2C)C1,21µM*,1%,·,·,16µM*
CSc1ccc(CNc2ncc(-c3ccccc3)n2C)cc1,18µM*,5%,·,·,?
CN(c1ccccc1)S(=O)(=O)c1cc(C(=O)OCC(=O)c2c(N)n(C)c(=O)n(C)c2=O)ccc1Cl,?,·,·,·,26µM*
O=C(NC1CC1)c1cc(-c2ccccn2)nc2ccccc12,-28%,1%,0%,1%,-1%
O=C(Cn1c(=O)[nH]c2ccccc2c1=O)Nc1ccc2c(c1)OCCO2,-16%,1%,-19%,3%,-2%
CC1CCCC(C)N1S(=O)(=O)c1ccc(S(=O)(=O)NCCc2ccncc2)cc1 (stereo unspecified),?,9%,7%,-4%,?
Oc1ccc(-c2csc(Nc3cccc4ccccc34)n2)cc1O,8.2µM*,8%,?,?,0.92µM*
COc1ccc(C2c3c(ncn(Cc4ccccc4)c3=N)Oc3ccc4ccccc4c32)cc1OC (stereo unspecified),·,10%,·,·,·
